Assay outcomes: PubChem BioAssay, several laboratories
TWEAK-Fn14 inh: TWEAK-Fn14 signaling inhibition. TWEAK-stimulated Fn14 reporter cells, luciferase luminescence, 8 h. inhibition, % at 10 µM. hit rate 2% among 360,000. AID 1159606; in the data active = inhibition above about 50%
HSP90 inh: blocks HSP90-mediated luciferase refolding in reticulocyte lysate | Rabbit reticulocyte lysate, luciferase refolding luminescence, 3 h | inhibition, % at 5.6 µM | hit rate 0.91% among 290,000;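 active = inhibition above the screen-wide mean plus 3 SD, computed separately per campaign, cut at about 16% in these data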;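 note: 0% = DMSO wells and 100% = 60 µM geldanamycin wells; inhibitors lower the luminescence because luciferase stays unfolded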
C8 TRAIL sens: caspase-8 TRAIL sensitization. NB7+C8 cells + TRAIL, ATPlite viability luminescence. inhibition (viability loss, TRAIL sensitization), % at 10 µM. hit rate 1% among 360,000;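 active = compounds causing at least 50% loss of cell viability in the single-dose screen, relative to plate controls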
Platelet DG rel: platelet dense granule release activity | inhibition, %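 (compounds screened at 7.5 µM in platelet-rich plasma)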 | hit rate 0.22% among 300,000 | human platelet-rich plasma, SFLLRN dense granule ATP release, luminescence | AID 1663;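 active = mean replicate score, as percent of positive control, at or above 50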
TROY NFkB inh: TROY signaling inhibition | Q293 LMP1-TROYcd NF-kB luciferase reporter, 4 h | inhibition, % at 10 µM | hit rate 0.98% among 360,000;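 active = compounds whose plate-normalised and pattern-corrected inhibition of the luciferase reporter signal at the single screening dose is 50% or more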
PPC-1+TRAIL kill: PPC-1 cancer cell killing with TRAIL present. cell killing (% activity), % at 4 µM or 5 µM. hit rate 0.41% among 220,000. PPC-1 cells + TRAIL, ATPLite viability luminescence;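 active = cell killing above 50% in the first pass at 4 µM, then a duplicate retest at 5 µM averaging 50% or more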;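 note: plate controls were cells with TRAIL plus DMSO for no effect and medium-only wells lacking cells for full effect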
Active calls of the source: *; . = no result shown. Rows were chosen to be rich in hits. Some 3.5% of all compounds tested hit in one or more screens of this group.

SMILES	TWEAK-Fn14 inh	HSP90 inh	C8 TRAIL sens	Platelet DG rel	TROY NFkB inh	PPC-1+TRAIL kill
COC(=O)c1cccc(Cn2cc([N+](=O)[O-])cn2)c1	.	0.0	.	2.5	.	15.4
Cc1cc(F)ccc1S(=O)(=O)Nc1ccccc1C(=O)Nc1ccccc1-c1nc2ccccc2[nH]1	102.5*	-3.0	25.6	6.0	69.7*	16.9
CC1CN(S(=O)(=O)c2cccc(C(=O)OC(C)C(=O)NC3CCCCC3C)c2)CC(C)O1 (stereo not given)	-6.4	-1.3	-10.5	2.8	-9.2	.
COc1cc(/C=N/NC(=O)c2cc(-c3cccc(OC(C)C)c3)nc3ccccc23)ccc1O	15.3	.	53.0*	-0.6	2.1	.
O=C(/C=C/c1cccc([N+](=O)[O-])c1)NC(=S)Nc1ccc(CN2CCOCC2)cc1	63.1*	-4.3	5.6	-1.4	19.5	16.6
C=CCN1C(=O)C(=Cc2ccc3c(c2)CCC3)SC1=S	-24.4	.	91.6*	.	-30.8	.
CCc1c(C2(O)CCCCC2)[nH]c2cc(C(F)(F)F)ccc12	29.7	1.4	15.9	10.0	51.4*	.
O=C(Cc1cccs1)N/N=C/C(Br)=C/c1ccccc1	-38.2	0.1	9.0	1.8	-57.0	-1.8
O=C(O)CNC(=O)c1ccccc1Br	13.5	-0.1	-6.3	0.7	5.8	26.5
O=C(Nc1ccc(-c2nc3ccccc3o2)cc1)c1ccc2c(c1)OCO2	0.5	0.4	4.1	3.2	-30.9	23.1
CCc1ccccc1OCCCN1CCCC1	59.3*	-1.4	-8.7	0.5	-2.7	.
CCCC(=O)Nc1c2c(nn1-c1ccc([N+](=O)[O-])cc1)CS(=O)(=O)C2	-0.1	1.7	2.7	5.3	-4.0	.
Nc1nc(=O)n(C2CCCCO2)cc1Br (stereo not given)	12.4	.	-1.0	.	-4.2	.
CCC1(O)C(=O)OCc2c1cc1n(c2=O)Cc2cc3c(N)cccc3nc2-1 (stereo not given)	72.1*	.	7.1	.	72.0*	.
C=CCn1c(C)cc(C(=O)COc2ccc(C)nc2[N+](=O)[O-])c1C	65.1*	-3.8	8.6	-12.1	13.2	12.1
Cc1cc(NC(=O)CN2C(=O)NC3(CCCCCC3)C2=O)no1	4.6	-0.7	-12.0	-1.0	7.4	0.8
O=C(Nc1cccc(-c2ccc(N3CCCCC3)nn2)c1)c1ccco1	42.0	.	81.1*	11.5	29.3	.
Cc1ccc(CN=c2c([N+](=O)[O-])nn(-c3cccc(C)c3)n2O)cc1	-5.5	-0.9	49.0*	1.6	-26.5	15.6
CC(=O)Nc1ccc(NC2=C(Cl)C(=O)c3ccccc3C2=O)cc1	.	-3.6	.	3.5	.	16.4
COc1ccccc1N1C(N)=NC(N)=NC1(C)C	-1.8	-3.2	-0.5	-1.2	0.0	18.6
CC(C)c1ccc(/C=C/C(=O)NC(=S)Nc2ccc(CN3CCOCC3)cc2)cc1	99.9*	-0.1	24.9	-5.2	71.3*	23.2
CCOCC(=O)Nc1nc2ccc(S(C)(=O)=O)cc2s1	-4.1	6.7	-14.6	6.1	-9.1	4.9
O=C(CCl)N(C/C=C/c1ccccc1)c1ccc2c(c1)OCCO2	60.4*	2.9	91.6*	-7.4	22.7	14.3
Cc1oc(-c2cc(Cl)cc(Cl)c2)cc1C(=O)NCCc1ccccc1	-7.0	-4.7	0.5	-4.1	23.3	6.0
COC(=O)C[C@@H]1CC[C@H](NC(=O)Cc2ccccn2)[C@@H](CO)O1	.	.	8.4	.	.	.
SMILES	TWEAK-Fn14 inh	HSP90 inh	C8 TRAIL sens	Platelet DG rel	TROY NFkB inh	PPC-1+TRAIL kill
O=C(ONC1=NCCCCC1)c1ccc(Cl)cc1	-93.9	3.1	83.3*	4.4	-11.5	-2.2
O=C(COC(=O)CCSc1ccccc1)Nc1ccccc1Br	-31.9	.	-1.1	.	-71.2	.
NNC(=O)c1ccc(COc2ccc3c(c2)CCC3)cc1	-8.1	0.6	12.5	-12.7	-62.0	17.9
O=S(=O)(O)c1nc2ccccc2n1Cc1cccc2ccccc12	.	-4.4	.	-0.1	.	1.0
O=C(Nc1ncccc1O)c1ccc2ccccc2c1	39.6	16.9*	28.8	-5.2	-12.6	.
CCOC(=O)c1ccc(Nc2ncnc3ccc(C)cc23)cc1	20.4	-4.0	-7.6	0.5	11.7	12.6
COc1ccc(Cc2c(-c3ccco3)nc3ccc(Cl)cn23)c(C)c1	29.6	.	-18.8	.	-1.6	.
COc1ccc(NC(=O)O/N=C/c2ccc(Br)cc2)cc1	-15.4	-1.0	7.4	-2.7	-57.2	.
O=C(Nc1nnc(SCC(=O)N2CCCc3ccccc32)s1)c1cccc2ccccc12	-12.0	-4.4	0.8	12.8	-24.6	36.2
CCN(CC)C(=O)[C@H]1C[C@H](CC(=O)NCCCN(C)C)C(=O)N2CCc3c([nH]c4ccc(Cl)cc34)[C@]12C	25.5	.	-20.2	.	8.1	.
COc1cc(/C=C2\SC(=N)N(c3ccc(F)cc3)C2=O)ccc1O	51.7*	-2.0	-9.4	-4.3	13.8	15.0
CCc1ccc(-c2cc(C)no2)cc1S(=O)(=O)N1CCN(c2ccccn2)CC1	-5.1	4.3	-27.6	3.6	50.5*	.
COc1cc(CCNC2=CC(=O)c3ncccc3C2=O)ccc1O	10.2	.	57.8*	.	1.2	.
Cc1nnc(SCC(=O)Nc2ccccc2F)n1-c1ccc(F)cc1	-14.8	-1.0	8.5	3.0	-21.2	.
C(C#CCCCCCCCCC[n+]1ccccc1)#CCCCCCCCCC[n+]1ccccc1	89.6*	-5.5	90.9*	-17.9	44.5	.
CC(=O)Nc1ccc(Sc2ccc([N+](=O)[O-])o2)cc1	94.9*	.	20.2	.	36.6	.
Cc1c(C(=O)O/N=C(\N)c2ccccn2)cccc1[N+](=O)[O-]	67.0*	8.0	74.9*	32.2	-15.5	47.8
COc1ccc(C(=O)Nn2c(C)nc3ccccc3c2=O)cc1	17.1	6.5	-5.5	-8.2	-4.3	.
O=C(CN1C(=O)S/C(=C\C=C\c2ccccc2)C1=O)Nc1ccccc1C(=O)O	7.0	5.4	15.0	-0.5	16.6	13.6
COC1C=CC=C(C)C(=O)NC2=CC(=O)C(N)=C(CC(C)CC(OC)C(O)C(C)C=C(C)C1OC(N)=O)C2=O (stereo not given)	70.0*	.	40.1	.	17.5	.
C=C1C(=O)[C@]23C[C@H]1CCC2[C@]1(C)CCC[C@@](C)(C(=O)O)C1C[C@@H]3O (stereo not given in full)	96.8*	.	-7.4	.	59.0*	.
O=C(Nc1ccccc1)O/N=C/c1ccc(F)cc1	30.2	3.0	43.5	-0.7	-13.7	.
Cc1nonc1C(=O)N/N=C/c1ccc(O)cc1O	-28.4	-0.1	56.3*	95.8*	5.3	.
COCc1cc(=O)[nH]c(SCCS(=O)(=O)c2ccc(Cl)cc2Cl)n1	55.4*	2.5	-19.4	-3.1	12.8	11.2
Cc1ccc(S(=O)(=O)N2CC=C(c3c(C)n(C)c4ccccc34)CC2)cc1	43.0	-3.5	6.0	-0.5	71.0*	6.5
Cc1ccc(C2C3=C(CC(C)(C)CC3=O)N=C3c4ccccc4C(=O)C32)cc1 (stereo not given)	57.7*	0.4	-9.6	7.0	27.9	3.8
